Tests used:
Details in all cases: concentration: 1 μM, replicates: in singlicate; n = 1
[1] = system: T1, ASK2
T1 construct: gene MAP3K6

[2] = system: AURKA
[3] = system: AURKB
[4] = system: AURKC
[5] = system: AXL
[6] = system: T2, BIKE
T2 construct: gene BMP2K

[7] = system: BLK
[8] = system: BMPR1A
[9] = system: BMPR1B
[10] = system: BMPR2
[11] = system: BMX
[12] = system: BRAF
[13] = system: T3, BRK
T3 construct: gene PTK6

[14] = system: BRSK1
[15] = system: BRSK2
[16] = system: BTK
[17] = system: BUB1
[18] = system: CAMK1B
[19] = system: CAMK1D
[20] = system: CAMK1G
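Note: KINOMEscan kinase panel screen.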

Structure (SMILES) | %Inh [1] [%] | %Inh [2] [%] | %Inh [3] [%] | %Inh [4] [%] | %Inh [5] [%] | %Inh [6] [%] | %Inh [7] [%] | %Inh [8] [%] | %Inh [9] [%] | %Inh [10] [%] | %Inh [11] [%] | %Inh [12] [%] | %Inh [13] [%] | %Inh [14] [%] | %Inh [15] [%] | %Inh [16] [%] | %Inh [17] [%] | %Inh [18] [%] | %Inh [19] [%] | %Inh [20] [%]
CNC(=O)c1ccccc1Nc1nc(Nc2ccc(N3CCOCC3)cc2)ncc1Cl.Cl [GSK1576028] | 16 | 100 | 99.9 | 100 | 100 | 100 | 99.7 | 28 | 100 | 53 | 91.4 | 72 | 94.6 | 78 | 92.4 | 96.9 | 96.7 | 39 | 54 | 30
C[C@@H]1CC[C@@H](C(=O)Nc2ccccc2)CN1c1cc(-c2ccc3c(N)n[nH]c3c2)nc(N)n1 [GSK2286062] | 2 | 4 | 16 | 26 | 0 | 9 | 0 | 0 | 0 | 0 | 24 | 0 | 3 | 0 | 0 | 0 | 16 | 0 | 23 | 6
COc1ccc(Nc2nccc(NCCNC(=O)c3cc4ccccc4s3)n2)cc1 [GSK1379896] | 0 | 16 | 0 | 17 | 14 | 4 | 23 | 0 | 0 | 0 | 17 | 0 | 1 | 6 | 0 | 0 | 9 | 39 | 6 | 0
CCn1c(-c2nonc2N)nc2c(C#CC(C)(C)O)ncc(OCCCCN)c21.O=C(O)C(F)(F)F.O=C(O)C(F)(F)F [GSK507274] | 16 | 0 | 38 | 9 | 0 | 26 | 8 | 14 | 0 | 12 | 19 | 8 | 27 | 0 | 0 | 0 | 37 | 0 | 40 | 7
O=c1[nH]cc(-c2ccc(N3CCOCC3)cc2)c2sc(-c3cn[nH]c3)cc12 [GSK2276055] | 13 | 28 | 21 | 21 | 0 | 28 | 0 | 1 | 0 | 24 | 11 | 35 | 0 | 0 | 0 | 0 | 0 | 5 | 29 | 12
COC(=O)Nc1nc2cc(Oc3ccc(NC(=O)Nc4cc(C(F)(F)F)ccc4F)cn3)ccc2[nH]1.Cl.Cl [GW681170] | 0 | 78 | 40 | 52 | 98.3 | 1 | 31 | 0 | 0 | 10 | 5 | 73 | 0 | 0 | 0 | 0 | 3 | 28 | 12 | 44
COc1cc(Nc2nccc(N3CCC(NC(=O)c4cc5ccccc5s4)C3)n2)cc(OC)c1OC (centres unmarked) [GSK1379760] | 100 | 59 | 68 | 86 | 14 | 70 | 100 | 0 | 0 | 13 | 1 | 4 | 11 | 0 | 4 | 67 | 26 | 49 | 14 | 18
Cc1occc1-c1ncc(OC[C@@H](N)Cc2c[nH]c3ccccc23)cc1-c1ccc2[nH]nc(C)c2c1.O=C(O)C(F)(F)F [GSK682037] | 7 | 0 | 0 | 53 | 35 | 90.5 | 19 | 0 | 0 | 0 | 22 | 0 | 7 | 0 | 0 | 0 | 23 | 29 | 82 | 27
CSc1cccc2c(-c3ccncn3)c(-c3ccc(F)cc3)nn12 [GW514786] | 29 | 8 | 15 | 7 | 11 | 8 | 19 | 10 | 0 | 11 | 14 | 13 | 9 | 14 | 0 | 11 | 89 | 0 | 7 | 0
Cc1ccc(S(=O)(=O)Nc2ccc(Nc3nccc(Nc4cccc5[nH]ncc45)n3)cc2)cc1 [GSK581271] | 0 | 99.8 | 37 | 52 | 0 | 65 | 0 | 0 | 0 | 4 | 5 | 6 | 34 | 5 | 0 | 0 | 44 | 7 | 8 | 0
NCCCC(NC(=O)c1cc(Br)c(-c2ccnc3[nH]ccc23)s1)c1ccccc1.O=C(O)C(F)(F)F.O=C(O)C(F)(F)F (centres unmarked) [GSK1287544] | 0 | 74 | 56 | 95.7 | 74 | 97.9 | 0 | 0 | 0 | 21 | 7 | 0 | 3 | 28 | 0 | 0 | 21 | 10 | 18 | 0
Cl.Cl.NCC(C(=O)Nc1cc(Br)c(-c2ccnc3[nH]ccc23)s1)c1ccccc1 (centres unmarked) [GSK1269851] | 26 | 81 | 9 | 53 | 57 | 99.8 | 0 | 78 | 0 | 30 | 12 | 1 | 7 | 6 | 0 | 0 | 59 | 24 | 0 | 0
CN1CCN(Cc2cccc(-c3ccc4c(Nc5ccc(Oc6ccccc6)cc5)ccnc4c3)c2)CC1 [GW578342] | 0 | 6 | 0 | 9 | 17 | 1 | 94.8 | 0 | 0 | 8 | 20 | 0 | 90.2 | 0 | 1 | 90.8 | 35 | 10 | 7 | 0
Cc1ccc(C)c(NC(=O)NC2CCN(c3ccnc(Nc4ccc(F)cc4)n3)C2)c1 (centres unmarked) [GSK1379720] | 0 | 0 | 48 | 76 | 0 | 23 | 24 | 0 | 0 | 21 | 0 | 0 | 21 | 0 | 0 | 0 | 49 | 0 | 6 | 11
Cc1ccc(C(=O)N2CC[C@@H](O)C2)cc1-n1c(C)cc(OCc2ccc(F)cc2F)c(Br)c1=O | 0 | 0 | 0 | 0 | 0 | 0 | 70 | 0 | 54 | 0 | 0 | 58 | 20 | 0 | 0 | 0 | 0 | 0 | 17 | 0
CN1CCN(CCCNc2nccc(-c3c(-c4ccc(F)cc4)nn4cc(C(F)(F)F)ccc34)n2)CC1 [GW621581] | 0 | 0 | 11 | 0 | 10 | 11 | 50 | 0 | 0 | 0 | 0 | 41 | 9 | 2 | 1 | 0 | 26 | 5 | 11 | 0
CCc1ccc(-c2ccc3c(c2)-c2c(cnn2C)S(=O)(=O)N3C)cc1 | 0 | 14 | 0 | 35 | 8 | 0 | 0 | 0 | 0 | 0 | 0 | 0 | 1 | 19 | 0 | 3 | 15 | 0 | 0 | 5
Cc1cccc(NC(=O)Nc2ccc(Oc3ncnc4ccn(C)c34)cc2)c1 | 0 | 0 | 94.9 | 85 | 44 | 10 | 0 | 0 | 0 | 0 | 0 | 0 | 0 | 0 | 0 | 91.6 | 0 | 14 | 6 | 0
Cn1cc(-c2ccc3c(c2)CCN3C(=O)Cc2cccc(Cl)c2)c2c(N)ncnc21 [GSK2606590] | 19 | 23 | 89 | 65 | 96.3 | 18 | 69 | 0 | 0 | 4 | 4 | 11 | 56 | 7 | 0 | 0 | 0 | 0 | 32 | 25
